# Measurements as given in the supplement of paper PMC10646978.
# ± gives the standard deviation.
# Key:
# Conditions in all cases: modulator concentration 10 µM
# [1] = test system: RAW-Dual (murine macrophage reporter line); test: NF-kB reporter (SEAP) activity fold change vs agonist alone; higher = enhanced NF-kB activity
# Summary of the method: (§1)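 RAW-Dual murine macrophage reporter cells were plated at 50 000 per well in 384-well plates, pin-transferred compound to 10 μM final, and pre-incubated for 1 hour at 37 °C before a PRR agonist was added and the cells incubated overnight. NF-κB activity was read from supernatant SEAP with QUANTI-Blue at 620 nm absorbance, and IRF activity from Lucia luciferase with QUANTI-Luc by luminescence. Each signal was expressed as fold change by dividing by the mean agonist-only control on the same plate. Two replicate plates were averaged, with errors obtained by propagation.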
# [2] = test system: RAW-Dual (murine macrophage reporter line); test: IRF reporter (Lucia luciferase) activity fold change vs agonist alone; higher = enhanced IRF activity
# Summary of the method: as §1
# [3] = test system: RAW-Dual (murine macrophage reporter line); test: viability score (confluency relative to resting cells, overnight) (fraction); higher = more viable, active = viable (0.7 or more)
# Summary of the method: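 RAW-Dual macrophages in 384-well plates were exposed overnight to compound at 10 μM final. Confluency was imaged with IncuCyte, and two confluency masks were generated with IncuCyte software over all imaged wells. The viability score is confluency expressed relative to resting cells. Compounds were called viable if both masks exceeded 70% of resting cells.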
# [4] = agonist: CpG ODN 1826 0.5 ug/mL
SMILES,"NF-kB reporter [1, 4]",NF-kB reporter ([1]; agonist: LPS 0.1 ug/mL),NF-kB reporter ([1]; agonist: MPLA […]),IRF reporter ([2]; agonist: 3'3'-cGAMP 10 ug/mL),IRF reporter ([2]; agonist: LPS 0.1 ug/mL),IRF reporter ([2]; agonist: MPLA […]),viability score [3]
O=C(O)c1ccc(NC(=O)c2cccc(F)c2)cc1,1.09 ± 0.091,1.01 ± 0.1,0.962 ± 0.061,0.963 ± 0.035,1.08 ± 0.056,0.994 ± 0.18,0.998 (active)
CC(=O)Oc1cc2c(s1)CCN(C(C(=O)C1CC1)c1ccccc1F)C2.Cl (stereo not drawn),0.767 ± 0.1,0.727 ± 0.11,0.77 ± 0.043,0.779 ± 0.073,1.01 ± 0.088,0.998 ± 0.12,0.983 (active)
COc1ccc([C@@H]2Sc3ccccc3N(CCN(C)C)C(=O)[C@@H]2OC(C)=O)cc1.Cl,0.958 ± 0.074,1.02 ± 0.053,1.21 ± 0.064,0.969 ± 0.15,0.997 ± 0.11,1.05 ± 0.1,0.985 (active)
O=c1oc2c(O)c(O)cc3c(=O)oc4c(O)c(O)cc1c4c23,1.05 ± 0.32,0.944 ± 0.051,0.963 ± 0.1,0.85 ± 0.055,1.11 ± 0.12,1.1 ± 0.22,0.997 (active)
CC(C)n1cnc(S(=O)(=O)N2CCC(S(=O)(=O)Cc3ccccc3)CC2)c1,0.891 ± 0.05,0.891 ± 0.072,1.02 ± 0.055,1.06 ± 0.062,1.3 ± 0.3,1.37 ± 0.34,1 (active)
Cc1ccc(CCNc2ccccc2C)cn1,1.05 ± 0.084,0.931 ± 0.11,1.2 ± 0.12,1 ± 0.067,1.35 ± 0.21,1.73 ± 0.39,0.993 (active)
CN(C)CCCNc1cc(C(C)(C)C)nc2c(-c3ccccc3)cnn12,0.172 ± 0.017,0.13 ± 0.012,1.23 ± 0.18,0.0482 ± 0.0069,0.0973 ± 0.0058,0.712 ± 0.34,0.0497 (inactive)
COc1cc(C=NNC(=O)CSc2ccccn2)cc(Cl)c1O,1.16 ± 0.073,1.02 ± 0.15,0.953 ± 0.026,1.04 ± 0.042,0.95 ± 0.12,0.94 ± 0.18,1 (active)
COc1ccc(C=CC(=O)Nc2sc(C(=O)OC(C)C)c(C)c2C(N)=O)cc1,0.846 ± 0.076,0.798 ± 0.045,0.958 ± 0.086,0.949 ± 0.043,1.44 ± 0.092,1.57 ± 0.17,1 (active)
O=C(Oc1ccc2ccccc2c1)c1ccccc1,0.981 ± 0.055,1.06 ± 0.11,1.04 ± 0.066,0.906 ± 0.06,1.27 ± 0.12,1.12 ± 0.11,0.975 (active)
Cc1cccc(-c2nn3c(c2-c2ccnc4ccc(C(N)=O)cc24)CCC3)n1,1.08 ± 0.046,1.22 ± 0.1,1.46 ± 0.12,0.903 ± 0.042,0.976 ± 0.16,1.12 ± 0.28,0.99 (active)
Nc1c2c(nc3ccccc13)CCCC2O (stereo not drawn) [Prestw-448],0.958 ± 0.059,0.88 ± 0.068,0.958 ± 0.026,1.01 ± 0.042,0.964 ± 0.05,0.906 ± 0.087,0.994 (active)
Cc1cc2c(cc1S(N)(=O)=O)S(=O)(=O)CCC2,1.02 ± 0.094,1.03 ± 0.085,0.997 ± 0.022,1 ± 0.11,0.95 ± 0.044,0.891 ± 0.14,1 (active)
Cc1ccsc1C(=CCCN1CCC[C@@H](C(=O)O)C1)c1sccc1C,1.06 ± 0.084,1.06 ± 0.053,0.972 ± 0.033,0.857 ± 0.056,0.961 ± 0.05,0.732 ± 0.082,0.997 (active)
COc1ccc(CCN(C)CCCC(C#N)(c2ccc(OC)c(OC)c2)C(C)C)cc1OC.Cl (stereo not drawn),0.742 ± 0.21,1.02 ± 0.25,1.12 ± 0.082,0.572 ± 0.018,1.32 ± 0.26,1.27 ± 0.12,0.977 (active)
COc1ccc(C(=O)C=Cc2cc(OC)c(OC)c(OC)c2)c(O)c1,1.63 ± 0.13,0.199 ± 0.018,0.273 ± 0.026,0.148 ± 0.014,0.0569 ± 0.019,0.0398 ± 0.015,0.794 (active)
Cc1nc(SCC(=O)N2CCCCCC2)[nH]c(=O)c1C,1.15 ± 0.077,1.17 ± 0.14,0.909 ± 0.04,1 ± 0.064,1.07 ± 0.14,0.977 ± 0.3,1 (active)
O=c1c(O)c(-c2ccc(O)cc2O)oc2cc(O)cc(O)c12,1.03 ± 0.28,1.1 ± 0.066,1.01 ± 0.085,0.739 ± 0.027,1.11 ± 0.21,1.14 ± 0.14,1 (active)
CNC(=O)[C@H](Cc1ccccc1)NC(=O)[C@H](CC(C)C)[C@H](CSc1cccs1)C(=O)NO,1.23 ± 0.093,1.22 ± 0.13,1.01 ± 0.048,0.96 ± 0.15,1.05 ± 0.15,0.947 ± 0.28,0.999 (active)
O=C(CCn1c(=O)oc2ccccc21)Nc1ccncc1,1.17 ± 0.068,1.04 ± 0.079,1.01 ± 0.033,0.996 ± 0.16,0.932 ± 0.045,0.949 ± 0.14,1 (active)
O=C(CSc1ncnc2c(-c3ccccc3)c[nH]c12)NCc1ccc(Cl)cc1,1.18 ± 0.059,1.13 ± 0.089,0.796 ± 0.035,1.25 ± 0.064,1.18 ± 0.093,1.24 ± 0.26,0.99 (active)
Cn1nc(-c2ccc(F)cc2)cc1C(=O)NCC1(CO)CC1,0.865 ± 0.037,1.04 ± 0.1,1.03 ± 0.056,1.03 ± 0.049,1.09 ± 0.32,1.23 ± 0.33,1.02 (active)
CSc1nc(C(C)(C)C)cc(C(F)(F)F)c1C#N,0.738 ± 0.061,0.955 ± 0.15,1.12 ± 0.049,0.998 ± 0.05,0.855 ± 0.12,0.923 ± 0.26,0.996 (active)
CC1=C(C(=O)OCc2ccc3c(c2)OCO3)C(c2ccc(Cl)c(Cl)c2)NC(=O)N1 (stereo not drawn),1.04 ± 0.17,1.13 ± 0.083,1.11 ± 0.1,0.458 ± 0.025,0.712 ± 0.093,0.772 ± 0.15,1.01 (active)
